# Experimental data published in the supplement of paper PMC8728848.
# This excerpt belongs to a sample that is enriched for the strongest signals.
# B1: PRKCE (Homo sapiens), Q02156 (protein)
# chain: MVVFNGLLKIKICEAVSLKPTAWSLRHAVGPRPQTFLLDPYIALNVDDSRIGQTATKQKTNSPAWHDEFVTDVCNGRKIELAVFHDAPIGYDDFVANCTIQFEELLQNGSRHFEDWIDLEPEGRVYVIIDLSGSSGEAPKDNEERVFRERMRPRKRQGAVRRRVHQVNGHKFMATYLRQPTYCSHCRDFIWGVIGKQGYQCQVCTCVVHKRCHELIITKCAGLKKQETPDQVGSQRFSVNMPHKFGIHNYKVPTFCDHCGSLLWGLLRQGLQCKVCKMNVHRRCETNVAPNCGVDARGIAKVLADLGVTPDKITNSGQRRKKLIAGAESPQPASGSSPSEEDRSKSAPTSPCDQEIKELENNIRKALSFDNRGEEHRAASSPDGQLMSPGENGEVRQGQAKRLGLDEFNFIKVLGKGSFGKVMLAELKGKDEVYAVKVLKKDVILQDDDVDCTMTEKRILALARKHPYLTQLYCCFQTKDRLFFVMEYVNGGDLMFQIQRSRKFDEPRSRFYAAEVTSALMFLHQHGVIYRDLKLDNILLDAEGHCKLADFGMCKEGILNGVTTTTFCGTPDYIAPEILQELEYGPSVDWWALGVLMYEMMAGQPPFEADNEDDLFESILHDDVLYPVWLSKEAVSILKAFMTKNPHKRLGCVASQNGEDAIKQHPFFKEIDWVLLEQKKIKPPFKPRIKTKRDVNNFDQDFTREEPVLTLVDEAIVKQINQEEFKGFSYFGEDLMP
# Tests used:
# Assay in all cases: glycan array binding signal (z-score within array); higher = stronger binding
# Conditions in all cases: glycan notation: IUPAC condensed, linker removed
# [1] = target: Fuc(a1-2)Gal(b1-3)GalNAc(b1-4)[Neu5Ac(a2-3)]Gal(b1-4)Glc
# Procedure, shortened: (§1)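 Glycan array data came from 3228 arrays in the Consortium for Functional Glycomics database, and only arrays with an available protein sequence were kept. Glycan names were put into IUPAC-condensed notation, and columns mapping to the same glycan were averaged. The binding signal is a within-array Z-score, averaged across arrays of one protein sequence run at different concentrations or buffers and across linkers. A negative Z-score can be read as non-binding.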
# [2] = target: Fuc(a1-2)Gal(b1-3)[Fuc(a1-4)]GlcNAc
# Procedure, shortened: as §1
# [3] = target: Fuc(a1-2)Gal(b1-3)[Fuc(a1-4)]GlcNAc(b1-2)Man(a1-3)[Fuc(a1-2)Gal(b1-3)[Fuc(a1-4)]GlcNAc(b1-2)Man(a1-6)]Man(b1-4)GlcNAc(b1-4)GlcNAc
# Procedure, shortened: as §1
# [4] = target: Fuc(a1-2)Gal(b1-4)Glc6S
# Procedure, shortened: as §1
# [5] = target: Fuc(a1-2)Gal(b1-4)GlcNAc(b1-3)Gal(b1-4)GlcNAc(b1-3)Gal(b1-4)GlcNAc
# Procedure, shortened: as §1
# [6] = target: Fuc(a1-2)Gal(b1-4)[Fuc(a1-3)]GlcNAc(b1-3)[Neu5Ac(a2-6)Gal(b1-4)GlcNAc(b1-6)]Gal(b1-4)Glc
# Procedure, shortened: as §1
# [7] = target: Fuc(a1-2)Gal6S(b1-4)Glc6S
# Procedure, shortened: as §1
# [8] = target: Fuc(a1-2)[Gal(a1-3)]Gal(b1-3)GlcNAc
# Procedure, shortened: as §1
# [9] = target: Fuc(a1-2)[Gal(a1-3)]Gal(b1-3)GlcNAc(b1-3)GalNAc
# Procedure, shortened: as §1
# [10] = target: Fuc(a1-2)[Gal(a1-3)]Gal(b1-4)GlcNAc(b1-2)Man(a1-3)[Fuc(a1-2)[Gal(a1-3)]Gal(b1-4)GlcNAc(b1-2)Man(a1-6)]Man(b1-4)GlcNAc(b1-4)GlcNAc
# Procedure, shortened: as §1
# [11] = target: Fuc(a1-2)[Gal(a1-3)]Gal(b1-4)GlcNAc(b1-6)GalNAc
# Procedure, shortened: as §1
# [12] = target: Fuc(a1-2)[GalNAc(a1-3)]Gal(b1-3)GlcNAc
# Procedure, shortened: as §1
# [13] = target: Fuc(a1-3)[Gal(b1-4)]GlcNAc(b1-4)Gal(b1-4)[Fuc(a1-3)]GlcNAc(b1-4)Gal(b1-4)[Fuc(a1-3)]GlcNAc
# Procedure, shortened: as §1
# [14] = target: Gal(a1-2)Gal
# Procedure, shortened: as §1
# [15] = target: Gal(b1-3)GalNAc
# Procedure, shortened: as §1
# [16] = target: Gal(b1-3)GlcNAc
# Procedure, shortened: as §1
# [17] = target: Gal(b1-3)GlcNAc(b1-3)Gal(b1-4)GlcNAc(b1-6)[Gal(b1-3)GlcNAc(b1-3)]Gal(b1-4)Glc
# Procedure, shortened: as §1
# [18] = target: Gal(b1-3)GlcNAc(b1-3)Gal(b1-4)[Fuc(a1-3)]GlcNAc(b1-6)[Gal(b1-3)GlcNAc(b1-3)]Gal(b1-4)Glc
# Procedure, shortened: as §1
# [19] = target: Gal(b1-4)GalNAc(b1-3)[Fuc(a1-2)]Gal(b1-4)GlcNAc
# Procedure, shortened: as §1
# [20] = target: Gal(b1-4)GlcNAc(b1-2)Man(a1-3)[Gal(b1-4)GlcNAc(b1-2)][GlcNAc(b1-4)]Man(b1-4)GlcNAc(b1-4)GlcNAc
# Procedure, shortened: as §1
# [21] = target: Gal(b1-4)GlcNAc(b1-2)Man(a1-3)[GlcNAc(b1-2)Man(a1-6)]Man(b1-4)GlcNAc(b1-4)GlcNAc
# Procedure, shortened: as §1
# [22] = target: Gal(b1-4)GlcNAc(b1-2)Man(a1-6)Man(b1-4)GlcNAc(b1-4)GlcNAc
# Procedure, shortened: as §1
# [23] = target: Gal(b1-4)GlcNAc(b1-2)Man(a1-6)[GlcNAc(b1-2)Man(a1-3)]Man(b1-4)GlcNAc(b1-4)GlcNAc
# Procedure, shortened: as §1
# [24] = target: Gal(b1-4)GlcNAc(b1-3)Gal(b1-4)GlcNAc
# Procedure, shortened: as §1
# [25] = target: Gal(b1-4)GlcNAc(b1-3)Gal(b1-4)GlcNAc(b1-3)Gal(b1-4)GlcNAc
# Procedure, shortened: as §1
# [26] = target: Gal(b1-4)GlcNAc(b1-3)Gal(b1-4)[Fuc(a1-3)GlcNAc(b1-6)]Gal(b1-4)Glc
# Procedure, shortened: as §1
# [27] = target: Gal3S(b1-4)GlcNAc6S
# Procedure, shortened: as §1
# [28] = target: Gal3S4S(b1-4)GlcNAc
# Procedure, shortened: as §1
# [29] = target: Gal6S(b1-4)GlcNAc6S
# Procedure, shortened: as §1
# [30] = target: GalNAc(b1-3)Gal(a1-4)Gal(b1-4)GlcNAc(b1-3)Gal(b1-4)Glc
# Procedure, shortened: as §1
# [31] = target: GalNAc4S6S(b1-4)GlcNAc
# Procedure, shortened: as §1
# [32] = target: GlcA(b1-3)GlcNAc
# Procedure, shortened: as §1
# [33] = target: GlcNAc(b1-3)[GlcNAc(b1-4)][GlcNAc(b1-6)]GlcNAc
# Procedure, shortened: as §1
# [34] = target: Kdn(a2-3)Gal(b1-3)GalNAc
# Procedure, shortened: as §1
# [35] = target: Kdn(a2-3)Gal(b1-3)GlcNAc
# Procedure, shortened: as §1
# [36] = target: Neu5Ac(a2-3)Gal(b1-3)GalNAc6S
# Procedure, shortened: as §1
# [37] = target: Neu5Ac(a2-3)Gal(b1-4)GlcNAc(b1-2)Man(a1-3)[Neu5Ac(a2-3)Gal(b1-4)GlcNAc(b1-2)Man(a1-6)]Man(b1-4)GlcNAc(b1-4)[Fuc(a1-6)]GlcNAc
# Procedure, shortened: as §1
# [38] = target: Neu5Ac(a2-3)Gal(b1-4)GlcNAc(b1-3)Gal(b1-4)[Fuc(a1-3)]GlcNAc
# Procedure, shortened: as §1
# [39] = target: Neu5Ac(a2-6)Gal(b1-4)GlcNAc(b1-2)Man(a1-3)[Gal(b1-4)GlcNAc(b1-2)Man(a1-6)]Man(b1-4)GlcNAc(b1-4)GlcNAc
# Procedure, shortened: as §1
# [40] = target: Neu5Ac(a2-6)Gal(b1-4)GlcNAc(b1-2)Man(a1-3)[GlcNAc(b1-2)Man(a1-6)]Man(b1-4)GlcNAc(b1-4)GlcNAc
# Procedure, shortened: as §1
# [41] = target: Neu5Ac(a2-6)GlcNAc(b1-4)GlcNAc
# Procedure, shortened: as §1
# [42] = target: Neu5Ac(b2-6)Gal(b1-4)GlcNAc
# Procedure, shortened: as §1
# [43] = target: Neu5Gc(a2-6)GalNAc
# Procedure, shortened: as §1
binder,measurement,setting,value
B1,glycan array binding signal (z-score),[1],-0.414
same,glycan array binding signal (z-score),[2],-0.08
same,glycan array binding signal (z-score),[3],3.82
same,glycan array binding signal (z-score),[4],0.01
same,glycan array binding signal (z-score),[5],-0.376
same,glycan array binding signal (z-score),[6],-0.275
same,glycan array binding signal (z-score),[7],3.89
same,glycan array binding signal (z-score),[8],-0.168
same,glycan array binding signal (z-score),[9],0.498
same,glycan array binding signal (z-score),[10],-0.355
same,glycan array binding signal (z-score),[11],4.32
same,glycan array binding signal (z-score),[12],-0.107
same,glycan array binding signal (z-score),[13],-0.315
same,glycan array binding signal (z-score),[14],0.035
same,glycan array binding signal (z-score),[15],-0.389
same,glycan array binding signal (z-score),[16],-0.364
same,glycan array binding signal (z-score),[17],-0.234
same,glycan array binding signal (z-score),[18],-0.277
same,glycan array binding signal (z-score),[19],0.061
same,glycan array binding signal (z-score),[20],-0.146
same,glycan array binding signal (z-score),[21],2.61
same,glycan array binding signal (z-score),[22],-0.31
same,glycan array binding signal (z-score),[23],1.3
same,glycan array binding signal (z-score),[24],-0.365
same,glycan array binding signal (z-score),[25],0.155
same,glycan array binding signal (z-score),[26],-0.176
same,glycan array binding signal (z-score),[27],6.34
same,glycan array binding signal (z-score),[28],8.77
same,glycan array binding signal (z-score),[29],3.2
same,glycan array binding signal (z-score),[30],-0.217
same,glycan array binding signal (z-score),[31],-0.211
same,glycan array binding signal (z-score),[32],-0.247
same,glycan array binding signal (z-score),[33],4.39
same,glycan array binding signal (z-score),[34],-0.132
same,glycan array binding signal (z-score),[35],-0.38
same,glycan array binding signal (z-score),[36],-0.364
same,glycan array binding signal (z-score),[37],-0.386
same,glycan array binding signal (z-score),[38],-0.192
same,glycan array binding signal (z-score),[39],0.571
same,glycan array binding signal (z-score),[40],3.58
same,glycan array binding signal (z-score),[41],-0.318
same,glycan array binding signal (z-score),[42],-0.121
same,glycan array binding signal (z-score),[43],-0.342
